About 83,000 compounds went through this panel and 20% of them were active in at least one assay; those are over-represented in the sample as a whole.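 Values shown are percent growth following 48 h exposure of cells in 96-well plates to a single concentration of compound; below 10 was considered active.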 A number with no mark means an inactive call. The source made the active and inactive calls.

Test systems include SR leukemia; RPMI-8226 leukemia; OVCAR-8 ovarian; OVCAR-5 ovarian; OVCAR-4 ovarian; SK-OV-3 ovarian; IGROV1 ovarian; OVCAR-3 ovarian; HS 578T breast; NCI/ADR-RES ovarian.
Test in all cases: NCI-60 one-dose screen, 48 h (100 = growth as untreated, 0 = no growth, -100 = all killed)
Holding throughout (details): 10 µM unless noted

Regarding `COc1ccc(-c2nc3sccn3c2/C=C/C(=O)c2ccc3c(c2)OCO3)cc1`, the growth in the assay on SR leukemia is 41.4%; in the assay on RPMI-8226 leukemia, 10.5%; in the assay on OVCAR-8 ovarian, 80.9%; in the assay on OVCAR-5 ovarian, 108%; in the assay with OVCAR-4 ovarian, 46.1%; with SK-OV-3 ovarian it was 170%. Besides, the growth is 85.1% in the assay with IGROV1 ovarian, 84.8% with OVCAR-3 ovarian, 96.9% with HS 578T breast and 75.7% in the assay on NCI/ADR-RES ovarian.
For `Cc1ccc(C(=O)/C(=C\c2ccc([N+](=O)[O-])cc2)S(=O)Cc2ccc(F)cc2)cc1` (stereo not given), the growth is 7.86% (active) with SR leukemia; -21.3% (active) in the assay with RPMI-8226 leukemia; 12.5% in the assay on OVCAR-8 ovarian; 37.3% in the assay with OVCAR-5 ovarian; 30.6% in the assay on OVCAR-4 ovarian; 102% with SK-OV-3 ovarian. Further, the growth was -16.8% (active) in the assay on IGROV1 ovarian, 9.09% (active) in the assay on OVCAR-3 ovarian, 21.9% in the assay with HS 578T breast and 26.8% in the assay on NCI/ADR-RES ovarian.
Turning to `COc1cc(/C=N/NC(=O)c2cnn3c2NC(c2ccccc2)C3)ccc1Oc1ccccc1` (stereo not given), the growth is 18% with SR leukemia; 56.1% with RPMI-8226 leukemia; 30.7% with OVCAR-8 ovarian; 59.6% in the assay with OVCAR-5 ovarian; 31.7% in the assay on OVCAR-4 ovarian; 27.6% in the assay with SK-OV-3 ovarian. Further, the growth is 33.8% with IGROV1 ovarian, -23.4% (active) with OVCAR-3 ovarian, 37.8% with HS 578T breast and 41.3% with NCI/ADR-RES ovarian.
With `c1ccc(Cn2cnc3ccc(-c4nc(-c5ccc6c(c5)ncn6C5CCCCC5)cn5ccnc45)cc32)cc1`, the growth with SR leukemia was 5.45% (active); with RPMI-8226 leukemia it was -41.2% (active); in the assay with OVCAR-8 ovarian, 2.45% (active); in the assay on OVCAR-5 ovarian, -29% (active); in the assay with OVCAR-4 ovarian, 16.8%; in the assay with SK-OV-3 ovarian, -22.2% (active). The growth was 5.81% (active) in the assay with IGROV1 ovarian, -35.7% (active) in the assay with OVCAR-3 ovarian, 0.386% (active) in the assay on HS 578T breast and 0.531% (active) in the assay on NCI/ADR-RES ovarian.
In the case of `CN1C(=O)NC(c2ccc3c(c2)OCO3)C=C1c1ccccc1` (stereo not given), the growth is 23.3% in the assay on SR leukemia; 65.5% with RPMI-8226 leukemia; 93.6% with OVCAR-8 ovarian; 93.9% in the assay on OVCAR-5 ovarian; 97.5% in the assay with OVCAR-4 ovarian; 94.1% in the assay on SK-OV-3 ovarian. The growth was 78.7% with IGROV1 ovarian, 91.1% with OVCAR-3 ovarian, 101% in the assay on HS 578T breast and 98.8% in the assay on NCI/ADR-RES ovarian.
On to `CC(=O)Nc1cccc(-c2ccc3c(c2)NC(=O)/C3=C\c2ccc[nH]2)c1`, for which the growth is 9.65% (active) with SR leukemia; 15.8% in the assay with RPMI-8226 leukemia; 56.4% with OVCAR-8 ovarian; 38.4% with OVCAR-5 ovarian; 53.1% in the assay on OVCAR-4 ovarian; 48.8% with SK-OV-3 ovarian. Besides, the growth is 43.4% in the assay with IGROV1 ovarian, 69.6% in the assay on OVCAR-3 ovarian, 64.6% with HS 578T breast and 49.6% with NCI/ADR-RES ovarian.
For the compound `Oc1c(Cl)cc(Cl)c(Cl)c1CNCCNCc1c(O)c(Cl)cc(Cl)c1Cl`, the growth in the assay on SR leukemia was 1.15% (active); with RPMI-8226 leukemia, 18%; in the assay on OVCAR-8 ovarian, 11.3%; in the assay on OVCAR-5 ovarian, 54%; with OVCAR-4 ovarian it was 22.6%; with SK-OV-3 ovarian, 22%. The growth is 16.4% in the assay on IGROV1 ovarian, 19.1% in the assay on OVCAR-3 ovarian, 57.7% in the assay on HS 578T breast and 4.33% (active) with NCI/ADR-RES ovarian.
Take `COc1cc(/C(C)=C(\c2ccc(Cl)cc2)c2ccc(OCCN3CCCC3)cc2)ccc1F`: the growth in the assay on SR leukemia was -25.3% (active); with RPMI-8226 leukemia, 14.7%; in the assay on OVCAR-8 ovarian, 69.1%; in the assay on OVCAR-5 ovarian, 74.8%; in the assay on OVCAR-4 ovarian, 51.8%; in the assay with SK-OV-3 ovarian, 108%. The growth with IGROV1 ovarian was 40.4%; with OVCAR-3 ovarian, 63%; with HS 578T breast, 70.5%; with NCI/ADR-RES ovarian it was 69.9%.
As for `CCCCCCNC(=O)Oc1ccc(/C(=C(\C)c2ccccc2)c2ccc(OCCN3CCCCC3)cc2)cc1`, the growth in the assay with SR leukemia is -8.47% (active); in the assay on RPMI-8226 leukemia it was 39.6%; in the assay on OVCAR-8 ovarian it was 76.6%; with OVCAR-5 ovarian, 93.9%; with OVCAR-4 ovarian it was 71%; with SK-OV-3 ovarian, 71.8%. Also, the growth in the assay on IGROV1 ovarian is 63.7%; in the assay on OVCAR-3 ovarian, 66.9%; with HS 578T breast, 76.3%; with NCI/ADR-RES ovarian, 63.1%.
For `C=C(C)[C@@H]1CC[C@]2(C(=O)N3CCN(C)CC3)CC[C@]3(C)[C@H](CC[C@@H]4[C@@]5(C)CC[C@H](O)C(C)(C)[C@@H]5CC[C@]43C)[C@@H]12`, the growth in the assay on SR leukemia was -19.9% (active); in the assay on RPMI-8226 leukemia, -40.1% (active); with OVCAR-8 ovarian it was -55% (active); with OVCAR-5 ovarian, -13.8% (active); with OVCAR-4 ovarian, -79.6% (active); in the assay with SK-OV-3 ovarian, 125%. Also, the growth with IGROV1 ovarian was -72.6% (active); in the assay on OVCAR-3 ovarian, -94% (active); with HS 578T breast it was -46.1% (active); in the assay with NCI/ADR-RES ovarian, -42.7% (active).
With `COc1cc2c(c(O)c1Br)C(=O)c1c(O)cc(C[C@H](C)O)cc1[C@H]2[C@H]1c2cc(C[C@H](C)O)cc(O)c2C(=O)c2c1cc(OC)c(Br)c2O`, the growth is -5.41% (active) in the assay with SR leukemia; 9.04% (active) with RPMI-8226 leukemia; 10.4% with OVCAR-8 ovarian; 0.764% (active) in the assay with OVCAR-5 ovarian; 11.5% in the assay with OVCAR-4 ovarian; 8.82% (active) in the assay on SK-OV-3 ovarian. Besides, the growth is 2.65% (active) in the assay on IGROV1 ovarian, -27.4% (active) in the assay with OVCAR-3 ovarian, 9.13% (active) in the assay on HS 578T breast and 56.3% in the assay on NCI/ADR-RES ovarian.
As for `Brc1ccc(Nc2csc(-c3ccccn3)n2)cc1`, the growth is 97.3% in the assay with SR leukemia; 98% with RPMI-8226 leukemia; 98.6% in the assay with OVCAR-8 ovarian; 76.6% in the assay on OVCAR-5 ovarian; 101% with OVCAR-4 ovarian; 82.8% in the assay on SK-OV-3 ovarian. The growth is 63.4% in the assay on IGROV1 ovarian, 95.7% with OVCAR-3 ovarian, 92.4% with HS 578T breast and 93.5% with NCI/ADR-RES ovarian.

Values taken from PubChem BioAssay (NCI).
